From PubChem BioAssay (Tox21)
Several values for one entry are separate records, joined by “and”; a condition that tells them apart may be missing. Identical values can stand only once. Inconclusive results are not listed. Entries that show only a call come without a potency. A structure can be active in one record and inactive in another. Activity calls are given as the source filed them. Unless noted, calls follow the shape of the dose curve; as a rule, active = well fitted curve in the direction sought with a large enough effect in the repeat runs; inconclusive = weak or mixed curves; inactive = no such curve, though single readings can be large; an effect the other way counts as inactive or inconclusive.

How the values were obtained:
[1] = qHTS assay to identify small molecule agonists of the peroxisome proliferator-activated receptor delta (PPARd) signaling pathway - cell viability counter screen (AID 743211); conditions: PPARd-bla HEK293H viability, CellTiter-Glo luminescence, 17 h; series mostly up to 62.6 µM; also: nearly all actives have a fitted effect of over 55% in size; also: potency is read from the fitted curve at half-maximal effect
How it was run: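 Read-out: CellTiter-Glo luminescence, 30 min RT, measured in the same wells as the beta-lactamase reporter. Cells: GeneBLAzer PPAR delta UAS-bla HEK293H, 3000 cells/well, compound exposure 17 h at 37C.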

[2] = qHTS assay to identify small molecule antagonists of the peroxisome proliferator-activated receptor delta (PPARd) signaling pathway - cell viability counter screen (AID 743213); conditions: PPARd-bla HEK293H viability, CellTiter-Glo luminescence, 17 h; series mostly up to 62 µM; also: nearly all actives have a fitted effect of over 50% in size; also: potency is read from the fitted curve at half-maximal effect
How it was run: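 Viability counter-screen, qHTS format: PPARd-bla HEK293H, L165041 300 nM final, 17 h compound exposure at 37 C, CellTiter-Glo luminescence after 30 min RT.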

[3] = qHTS assay to identify small molecule agonists of the farnesoid-X-receptor (FXR) signaling pathway - cell viability counter screen (AID 743218); conditions: FXR-bla HEK293T viability, CellTiter-Glo luminescence, 16 h; series mostly up to 62.6 µM; also: nearly all actives have a fitted effect of over 45% in size; also: potency is read from the fitted curve at half-maximal effect
How it was run: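 Luminescence from CellTiter-Glo, read after 30 min at RT, reports viability of GeneBLAzer FXR-UAS-bla HEK 293T cells treated 16 h with compounds in the wells used for the beta-lactamase reporter.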

[4] = qHTS assay to identify small molecule antagonists of the farnesoid-X-receptor (FXR) signaling pathway - cell viability counter screen (AID 743221; active = well fitted cell-killing curve with a large enough effect in the repeat runs, not every such curve was filed as active; also: nearly all actives have a fitted effect of over 50% in size; also: potency is read from the fitted curve at half-maximal effect); conditions: FXR-bla HEK293T viability, CellTiter-Glo luminescence, 16 h; series mostly up to 62.6 µM
How it was run: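 HEK 293T FXR-bla cells, 5 h pre-incubation; compound + CDCA 50 uM final, 16 h, 37 C; beta-lactamase FRET read first, then CellTiter-Glo luminescence, 30 min RT.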

[5] = target: Vitamin D3 receptor (Homo sapiens) (UniProt P11473); test: qHTS assay to identify small molecule agonists of the vitamin D receptor (VDR) signaling pathway (AID 743222; calls by dose curve); conditions: HEK293T VDR-UAS-bla, beta-lactamase FRET ratio, 16 h; series mostly up to 63.5 µM
How it was run: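 Beta-lactamase reporter readout (LiveBLAzer B/G FRET, 2 h RT) in VDR-bla cells after 16 h compound treatment at 37C, 5% CO2; cells pre-incubated 4 h before pin transfer of DMSO solutions.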

[6] = target: Peroxisome proliferator-activated receptor delta (Homo sapiens) (UniProt Q03181); test: qHTS assay to identify small molecule antagonists of the peroxisome proliferator-activated receptor delta (PPARd) signaling pathway (AID 743215; active = well fitted inhibition curve with a large enough effect in the signal ratio in the repeat runs, not every such curve was filed as active; the % refers to the signal ratio;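 also: cells stimulated with agonist L165041 at 300 nM final during compound exposure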); conditions: HEK293H PPARd-UAS-bla, beta-lactamase FRET ratio, antagonist, 17 h; series mostly up to 62 µM
How it was run: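 HEK293H GeneBLAzer PPARd UAS-bla reporter cells; cpd + L165041 300 nM final, 17 h 37 C; LiveBLAzer B/G FRET substrate 2 h RT; fluorescence intensity read-out. Antagonist mode.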

[7] = target: Bile acid receptor (Homo sapiens) (UniProt Q96RI1); test: qHTS assay to identify small molecule antagonists of the farnesoid-X-receptor (FXR) signaling pathway (AID 743217; active = well fitted inhibition curve with a large enough effect in the signal ratio in the repeat runs, not every such curve was filed as active; the % refers to the signal ratio; also: potency is read from the fitted curve at half-maximal effect); conditions: HEK293T FXR-UAS-bla, beta-lactamase ratio, CDCA-stimulated, 16 h; series mostly up to 62.6 µM
How it was run: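 Read-out: beta-lactamase FRET fluorescence (LiveBLAzer B/G substrate, 2 h, room temperature) in GeneBLAzer FXR-UAS-bla HEK 293T cells. Compounds were co-dosed with 50 uM chenodeoxycholic acid (final) and incubated 16 h at 37 °C.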

[8] = target: Peroxisome proliferator-activated receptor delta (Homo sapiens) (UniProt Q03181); test: qHTS assay to identify small molecule agonists of the peroxisome proliferator-activated receptor delta (PPARd) signaling pathway (AID 743212; calls by dose curve); conditions: HEK293H PPARd-UAS-bla, beta-lactamase FRET ratio, 17 h; series mostly up to 62.6 µM
How it was run: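 Beta-lactamase reporter read by fluorescence (LiveBLAzer B/G FRET, 2 h, room temperature). Test agents, in DMSO, incubated at 37 C with PPARd-bla HEK293H cells.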

[9] = target: Bile acid receptor (Homo sapiens) (UniProt Q96RI1); test: qHTS assay to identify small molecule agonists of the farnesoid-X-receptor (FXR) signaling pathway (AID 743220; active = well fitted activation curve with a large enough effect in the signal ratio in the repeat runs, not every such curve was filed as active; the % refers to the signal ratio); conditions: HEK293T FXR-UAS-bla, beta-lactamase FRET ratio, 16 h; series mostly up to 62.6 µM
How it was run: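 FXR-UAS-bla HEK 293T cells carrying a UAS-driven beta-lactamase reporter were plated for 5 h at 37C/5% CO2, then exposed to DMSO-dissolved Tox21 10K compounds for 16 h at 37C. A LiveBLAzer B/G FRET substrate was loaded for 2 h at room temperature before fluorescence reading.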

[10] = target: Vitamin D3 receptor (Homo sapiens) (UniProt P11473); test: qHTS assay to identify small molecule antagonists of the vitamin D receptor (VDR) signaling pathway (AID 743223; active = well fitted inhibition curve with a large enough effect in the signal ratio in the repeat runs, not every such curve was filed as active; the % refers to the signal ratio); conditions: VDR-UAS-bla HEK293T, beta-lactamase FRET ratio, 16 h; series mostly up to 61 µM
How it was run: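 Beta-lactamase reporter read-out: FRET substrate fluorescence after 2 h at room temperature, following 16 h exposure of VDR-bla cells to test compound plus 3 nM (final) 1alpha,25-dihydroxyvitamin D3 agonist at 37C.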

Chain of Peroxisome proliferator-activated receptor delta (Homo sapiens) (Q03181 whole entry, looked up): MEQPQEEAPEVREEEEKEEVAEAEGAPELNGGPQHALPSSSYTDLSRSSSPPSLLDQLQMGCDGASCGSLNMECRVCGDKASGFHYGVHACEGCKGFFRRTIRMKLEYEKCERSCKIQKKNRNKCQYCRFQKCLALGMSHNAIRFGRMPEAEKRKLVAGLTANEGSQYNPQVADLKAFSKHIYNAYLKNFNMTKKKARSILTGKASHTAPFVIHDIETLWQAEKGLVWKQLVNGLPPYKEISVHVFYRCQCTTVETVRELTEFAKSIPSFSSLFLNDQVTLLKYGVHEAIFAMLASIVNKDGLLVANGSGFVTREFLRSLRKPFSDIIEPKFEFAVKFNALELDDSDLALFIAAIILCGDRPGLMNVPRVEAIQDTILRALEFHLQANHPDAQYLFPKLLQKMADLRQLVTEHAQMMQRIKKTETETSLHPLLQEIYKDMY
Chain of Bile acid receptor (Homo sapiens) (Q96RI1 whole entry, looked up): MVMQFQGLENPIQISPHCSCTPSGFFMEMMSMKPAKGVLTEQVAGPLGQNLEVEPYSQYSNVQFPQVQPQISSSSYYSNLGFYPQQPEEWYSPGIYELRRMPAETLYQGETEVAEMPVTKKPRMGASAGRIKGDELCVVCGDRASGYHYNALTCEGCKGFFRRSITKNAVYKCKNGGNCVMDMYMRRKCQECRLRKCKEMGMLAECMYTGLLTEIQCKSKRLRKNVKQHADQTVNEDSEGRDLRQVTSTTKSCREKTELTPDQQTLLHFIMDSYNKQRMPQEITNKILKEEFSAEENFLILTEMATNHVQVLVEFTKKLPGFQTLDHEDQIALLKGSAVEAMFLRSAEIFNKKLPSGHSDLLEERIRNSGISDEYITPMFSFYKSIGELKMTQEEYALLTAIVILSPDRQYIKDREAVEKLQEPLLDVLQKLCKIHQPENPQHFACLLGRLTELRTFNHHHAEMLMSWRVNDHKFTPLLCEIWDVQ
Chain of Vitamin D3 receptor (Homo sapiens) (P11473 whole entry, looked up): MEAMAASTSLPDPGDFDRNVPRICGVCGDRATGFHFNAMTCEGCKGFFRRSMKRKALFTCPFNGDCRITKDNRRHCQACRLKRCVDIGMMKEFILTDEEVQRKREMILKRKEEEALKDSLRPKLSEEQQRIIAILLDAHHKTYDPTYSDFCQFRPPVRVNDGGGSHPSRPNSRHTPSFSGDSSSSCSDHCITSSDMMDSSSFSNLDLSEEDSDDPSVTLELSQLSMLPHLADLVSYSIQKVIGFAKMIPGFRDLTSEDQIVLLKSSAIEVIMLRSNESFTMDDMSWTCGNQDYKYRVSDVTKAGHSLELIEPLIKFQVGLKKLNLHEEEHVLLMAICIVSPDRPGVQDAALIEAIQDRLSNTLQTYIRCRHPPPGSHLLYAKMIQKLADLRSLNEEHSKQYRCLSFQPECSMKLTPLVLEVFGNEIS

Structure (SMILES) | Potency [1] | Potency [2] | Potency [3] | Potency [4] | Potency [5] | Potency [6] | Potency [7] | Potency [8] | Potency [9] | Potency [10]
CCCN[C@H]1CCc2nc(N)sc2C1 | inactive | inactive | inactive | inactive | inactive | – | – | – | – | –
CCCCCCC(O)CCCCCCCCCCC(=O)O (stereo unspecified) | 19.6 µM (active) and 19.5 µM (active) | – | inactive | – | – | inactive | inactive and 34.7 µM (active) | – | – | –
CCC(CO)(CO)COCC(CC)(CO)CO | inactive | inactive | inactive | inactive | inactive | – | – | – | – | –
O=C(O[C@@H]1Cc2c(O)cc(O)cc2O[C@@H]1c1cc(O)c(O)c(O)c1)c1cc(O)c(O)c(O)c1 | inactive | inactive | inactive | inactive | inactive | – | – | – | – | –
CC(C)CCOCc1ccccc1 | inactive | inactive | inactive | inactive | inactive | – | – | – | – | –
CCN(CC)c1ccc2c(C)cc(=O)oc2c1 | inactive | inactive | inactive | inactive | – | – | – | – | – | –
CNC1(C)C2CCC(C2)C1(C)C (stereo unspecified) | – | inactive | inactive | inactive | inactive | inactive | inactive | inactive | inactive | –
CC(C)(c1ccccc1)c1ccc(Nc2ccc(C(C)(C)c3ccccc3)cc2)cc1 | inactive | inactive | inactive | inactive | – | – | – | – | – | –
CC(=O)OCCOCCOCCOC(C)=O | – | inactive | inactive | inactive | inactive | inactive | inactive | inactive | inactive | inactive
CCCCC/C=C/CC1CC(=O)OC1=O (stereo unspecified) | inactive | inactive | inactive | inactive | inactive | – | – | – | – | inactive
Nc1nc(=S)c2[nH]cnc2[nH]1 | inactive | – | inactive | inactive | – | – | – | – | – | –
O=C(Oc1ccccc1)c1ccccc1O | inactive | inactive | inactive | inactive | – | – | – | – | – | –
COC(=O)[C@H]1[C@H]2C[C@@H]3c4[nH]c5cc(OC)ccc5c4CCN3C[C@H]2C[C@@H](OC(=O)c2cc(OC)c(OC)c(OC)c2)[C@@H]1OC | – | 17.9 µM (active) | 22.5 µM (active) | inactive | – | inactive | – | – | – | –
CC1=C(C=O)C(C)(C)CC=C1 | – | inactive | inactive | inactive | inactive | – | – | inactive | – | –
CCOC(=O)C(C)C(C)=O (stereo unspecified) | – | inactive | inactive | inactive | – | inactive | – | – | – | –
CC(N)=O | – | inactive | inactive | inactive | – | – | – | – | – | –
Cc1ccnc2c1NC(=O)c1cccnc1N2C1CC1 | – | inactive | inactive | inactive | inactive | inactive | inactive | – | inactive | –
O=C(O)c1cc(Cl)cc(Cl)c1 | – | inactive | inactive | inactive | – | inactive | – | inactive | – | –
BrC1CCC(Br)C(Br)CCC(Br)C(Br)CCC1Br (stereo unspecified) | – | 10.4 µM (active) | inactive and 20.8 µM (active) | inactive | inactive | inactive | – | – | inactive | inactive
CCC(C)(C)C(=O)O[C@H]1C[C@@H](C)C=C2C=C[C@H](C)[C@H](CC[C@@H]3C[C@@H](O)CC(=O)O3)[C@H]21 | – | inactive | inactive | 11 µM (active) | inactive | – | – | – | – | –
